Bioassay records from PubChem BioAssay.
AMA1-RON2 inh – qHTS for Inhibitors of AMA1-RON; Towards Development of Antimalarial Drug Lead: Primary Screen; Plasmodium falciparum AMA1 (3D7) - RON2 peptide interaction; AlphaScreen AMA1-biotinylated RON2 peptide binding; Potency, µM (highest dose often 58.2 µM), most hits filed as inhibitors; actives 0.2% (n = 360,000); active = well fitted inhibition curve with a large enough effect; inconclusive = small, poorly fitted or top-dose-only effect; inactive = no such curve, though single readings can be large or run the other way; note: nearly all actives have a fitted effect of over 45% in size
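AMA1 (3D7) with his tag at 25 nM final met compounds first, then biotinylated RON2 peptide at 25 nM; detection used donor plus acceptor beads, 10 µg/mL apiece, read by AlphaScreen after 30 min at room temperature.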
LASV entry inh – qHTS for Inhibitors of binding or entry into cells for Lassa Virus | AID 540256, 2011 | Lassa virus pseudotype entry inhibition, cell reporter | Potency, µM (top dose mostly 37.9 µM), most hits filed as inhibitors | actives 1.2% (n = 300,000); calls by dose curve; tested in HEK293 cells; note: nearly all actives have a fitted effect of over 50% in size
Shiga inhibitor – A qHTS for Small Molecule Inhibitors of Shiga Toxin | inhibition, % at 38.7 µM | actives 9.2% (n = 290,000) | Vero cells, Shiga toxin protein synthesis inhibition reporter; in the data active = inhibition mostly above about 28%, no sharp cut-off; inactive = mostly below about 43%
Marburg entry inh – qHTS for inhibitors of binding or entry into cells for Marburg Virus | actives 1.8% (n = 300,000) | Potency, µM (highest dose often 37.8 µM), actives largely listed as inhibitors | Marburg virus pseudotyped entry inhibition, cell reporter; calls by dose curve; tested in HEK293 cells
Cycloheximide cs – Cycloheximide Counterscreen for Small Molecule Inhibitors of Shiga Toxin; max response, %; cell reporter, cycloheximide protein synthesis inhibition counterscreen; AID 2314, 2010; actives 12% (n = 300,000); in the data active = max response mostly above about 13%, no sharp cut-off; inactive = mostly below about 14%; note: read at 38.3 µM for the half of the compounds with a filed dose
Hits are given with their value; 0 = inactive; ? = inconclusive; - = no result shown; + = active, no number; [ ] = dose if it differs, or a comment. Many of the other results were omitted from the sample, so hits are more common in it than they were.

SMILES | AMA1-RON2 inh | LASV entry inh | Shiga inhibitor | Marburg entry inh | Cycloheximide cs
COc1cc(/C=N/N=C(\N)c2nonc2N)cc(OC)c1O | 0 | 0 | 79 | 0 | 47
O=C(COC(=O)c1ccc2c(=O)n3c(nc2c1)CCC3)NC1CCS(=O)(=O)C1 (centres undefined) | 0 | 0 | 0 | 0 | 0
Cc1cnc(C(=O)OCC(=O)Nc2cc(Cl)ccc2C#N)cn1 | 0 | 0 | - | 0 | -
CCCOc1ccc(CN(C)c2ncnc(N)n2)cc1 | 0 | ? | 0 | ? | 0
Cc1ccc(S(=O)(=O)N(C(=N)N)c2nc(N(C)C)nc(N(C)C)n2)cc1 | - | - | 0 | - | 0
COc1cccc(-c2nnc(SCC(=O)Nc3cc(C)on3)o2)c1 | 0 | 0 | 0 | 0 | 25
COc1ccc(C(=O)c2ccc(N3CCOCC3)cc2)c(OC)c1 | 0 | ? | 0 | ? | 14.1
O=C(Nc1nc(-c2cccnc2)cs1)c1ccccc1Cl | 0 | 0 | 0 | 0 | 0
O=C(Cc1nn[nH]n1)c1ccccc1O | 0 | 0 | 0 | 0 | 0
O=c1c2ccccc2nnn1Cc1ccc2ccccc2c1 | 0 | 0 | 0 | ? | 24.6
Cc1ccc(C(=O)Nc2ccc3c(c2)OCCO3)cc1 | 0 | 2.82µM | 47.3 | ? | 0
COc1cccc(OCCNS(=O)(=O)c2ccccc2[N+](=O)[O-])c1 | 0 | - | - | - | -
COc1ccc(N2C(=O)C3C(C2=O)C(C(=O)c2ccc(Cl)cc2)N2CCCC32)cc1 (centres undefined) | 0 | 0 | 90.3 | ? | 33.6
COc1cc(OC)c(NC(=O)C(C)n2c(=O)cc(-c3ccccc3)c3c(C)nn(C)c32)cc1Cl (centres undefined) | - | 0 | - | - | -
Cc1ccc2nc(NC(=O)C3CCCN(S(=O)(=O)c4cnc[nH]4)C3)sc2c1 (centres undefined) | 0 | 0 | + | 0 | 43
O=C(COc1ccccc1)Nc1ncn[nH]1 | 0 | - | 46 | 0 | 21
Cc1cc(NC(=O)CSc2nnc(-c3ccc4c(c3)OCCO4)o2)no1 | 0 | ? | 121 | ? | 22
NNc1nc2c(F)cccc2s1 | 0 | 0 | 77 | ? | 84
CCCCOc1ccc(C(=O)NCC(=O)NCCOc2ccc(C)cc2)cc1 | 0 | - | - | - | -
Nc1c(C(=O)Nc2ccc3c(c2)OCCO3)nnn1CCc1ccccc1 | 0 | - | 56 | 0 | 20
COc1ccc2oc(C(=O)OCC(=O)N(CCC#N)c3ccccc3)c(C)c2c1 | 0 | 0 | 0 | 0 | 0
CCOC(=O)C1(Cc2cccc(OC)c2)CCCN(C(=O)c2ccccc2C)C1 (centres undefined) | 0 | 0 | 115.5 | 0 | 59.5
O=c1cc(-c2ccncc2)oc2ccccc12 | 0 | 0 | 0 | ? | 0
Cc1ccc(C)c(NS(=O)(=O)c2cc(C(=O)NCc3ccco3)ccc2C)c1 | 0 | ? | 0 | 0 | 0
CCCn1c(=O)[nH]c(=O)c2c1nc(-c1ccc(C(F)(F)F)cc1)n2CCOC | 0 | - | 0 | 0 | 0
SMILES | AMA1-RON2 inh | LASV entry inh | Shiga inhibitor | Marburg entry inh | Cycloheximide cs
CCCc1cc(=O)n2c(nc3ccccc32)[nH]1 | 0 | 0 | 0 | 0 | 18
CN1CCN(C(=O)c2cn(-c3ccccc3)nc2-c2cccs2)CC1 | 0 | - | 0 | - | 0
CCOc1ccc(-c2nc(CSc3nncs3)cs2)cc1OC | 0 | 0 | 0 | 0 | 19.0
CCCNC(=O)Cn1c2ccccc2c2nc(=O)cc(C)n21 | 0 | - | 0 | - | 0
COc1ccc(-c2nnc(SCC(=O)c3ccc(C)o3)o2)cc1 | 0 | ? | 0 | ? | 12.6
CC(C)(C)Cc1nnc(NC(=O)c2ccc3c(c2)OCO3)s1 | 0 | 0 | 48 | 0 | 44
COc1ccccc1NC(=O)C1CCN(S(=O)(=O)c2cn(C)cn2)CC1 | - | 0 | - | - | -
CCCN(CCC)Cc1c(C(=O)N/N=C/C(C)=C\c2ccco2)nnn1-c1nonc1N | 0 | ? | 0 | 4.47µM | 0
CC(C)C(=O)Nc1ccc(NC(=O)CCc2ccccc2)cn1 | 0 | 0 | 0 | ? | 0
CC(=O)c1ccc(NC(=O)c2c3c(nc4ccccc24)C(=O)N(C2CCCCC2)C3)cc1 | - | 0 | - | - | -
CC(=O)N(/N=C/c1ccc(C)cc1)c1nc(CCl)cs1 | 0 | ? | 0 | 0 | 0
CCCCc1cc(O)c(CCCC)c(O)c1 | 0 | ? | 39.5 | 0 | 39.2
CS(=O)(=O)CC[C@@H](C(=O)NCCc1ccccc1)N1Cc2ccccc2C1=O | - | 0 | - | 0 | -
COc1ccc2cc(CN(C(=O)Nc3ccccc3OC)C3CCCC3)c(=O)[nH]c2c1 | 0 | ? | 0 | 8.9µM | 0
O=c1[nH]c(=O)n2ncnc2[nH]1 | 0 | - | - | - | -
COc1ccc(NC(=O)/C(C#N)=C/c2ccc(Br)o2)cc1 | 0 | ? | 52 | ? | 22
O=C(CC1NCCNC1=O)Nc1ccccc1F (centres undefined) | - | 0 | - | 0 | -
Nc1nccnc1C(=O)N/N=C/c1ccco1 | 0 | - | 93 | - | 63
O=C(O)CC(NNC(=O)c1ccccc1)C(=O)Nc1ccc([N+](=O)[O-])cc1 (centres undefined) | 0 | - | 67 | - | 37
Cc1cc(NC(=O)c2ccccc2F)ncc1NC(=O)c1cccs1 | 0 | - | 0 | - | 21
CNC(=O)c1nnsc1S(=O)c1ccc(Cl)cc1 (centres undefined) | 0 | ? | 98.2 | ? | 55.3
O=C(N/N=C/C=C/c1ccccc1[N+](=O)[O-])c1cccnc1 | 0 | 0 | 0 | ? | 0
Cc1ccc(NC(=S)c2ccccc2)cc1 | 0[2.32 µM] | 0 | 13.8 | ? | 34.9
Cc1nnc(SC(=O)N2c3ccccc3Sc3ccccc32)s1 | 0 | 20.6µM | 0 | ? | 0
NC(=O)CSc1nnnn1-c1cccc(Cl)c1 | 0 | 0 | 0 | 0 | 0
SMILES | AMA1-RON2 inh | LASV entry inh | Shiga inhibitor | Marburg entry inh | Cycloheximide cs
O=C(O)c1cccc(Cn2c(Cl)c(/C=N/NC(=O)c3ccc(O)cc3)sc2=O)c1 | 0 | 0 | 0 | 0 | 0
NC(=O)c1ccc(NC(=O)C2CCCO2)cc1 (centres undefined) | 0 | 0 | 0 | 0 | 0
Cc1ccc(C(=O)Nc2ccc(N3CCN(C)CC3)cc2)cc1C | 0 | - | 80 | - | 32
COc1ccc(C2CC(c3ccc(Cl)cc3)=NN2C(C)=O)cc1 (centres undefined) | 0 | 0 | 30 | 0 | 34
CC(=O)Nc1ccc(NC(=O)C(Cc2ccccc2)NS(=O)(=O)c2ccc3c(c2)oc(=O)n3C)cc1 (centres undefined) | - | 0 | - | 0 | -
Cn1c(SCc2cccc(F)c2)nnc1-c1cnccn1 | 0 | 0 | 63.8 | ? | 28.6
CCN1CC(C)(C)N(C(=O)c2ccccc2)CC1(C)C | 0 | 0 | - | 0 | -
CCOc1ccc(NC(=O)Nc2ccc(Cc3ccncc3)cc2)cc1 | 0 | 0 | 0 | ? | 0
S=c1nc(C2COc3ccccc3O2)[nH][nH]1 (centres undefined) | 0 | 0 | 0 | 0 | 0
CCC1CCCCN1C(=O)CSc1n[nH]c(-c2ccccc2)n1 (centres undefined) | - | 0 | - | - | -
COCCN(C(=O)COC(=O)Cc1c[nH]c2ccccc12)c1c(N)n(Cc2ccccc2)c(=O)[nH]c1=O | 0 | 0 | - | 0 | -
Cc1[nH]c2ccccc2c1C(=O)COc1ccccc1 | 0 | 0 | 0 | 0 | 14.8
C[C@@H]1C(=O)O[C@H]2CC34[C@H]5C[C@@H](C(C)(C)C)[C@]36[C@@H](OC(=O)[C@@H]6O)O[C@@]4(C(=O)O5)[C@]21O (some centres undefined) | 0 | - | - | - | -
Cc1c(Cl)ccc2c(C(N)=O)cc(-c3ccccn3)nc12 | 0 | 0 | 0 | ? | 0
O=C(CSc1nc2ccccc2s1)N1CCCCC1 | 0 | 0 | 124 | 0 | 43
